Data on eight compounds can be found in PubChem BioAssay (Tox21).

Several values for one entry are separate records, joined by “and”; a condition that tells them apart may be missing. Identical values can stand only once. Records with an inconclusive call do not appear. Some compounds were tested as several samples or in several runs, with calls that do not always agree. Activity calls are given as the source filed them. Unless noted, the call rests on the fitted dose curve; in most records, active means well fitted curve in the direction sought with a large enough effect in the repeat runs; inconclusive means weak or mixed curves; inactive means no such curve, though single readings can be large; an effect the other way counts as inactive or inconclusive.

Assay [1] in a line: qHTS assay to identify small molecule antagonists of the estrogen related receptor (ERR) signaling pathway from Tox21 library - cell viability counter screen (AID 1224834). Further: nearly all actives have a fitted effect of over 30% in size. Further: potency means the concentration at half of the fitted maximal effect. In short, it runs like this: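 Seeded ERR cells were rested 6 h at 37 C/5% CO2 before compounds, positive and negative controls or DMSO were added. Incubation continued for 17.5 h, and viability was then quantified by CellTiter-Fluor fluorescence.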

For assay [2], the target named is Luciferin 4-monooxygenase (Photinus pyralis) (UniProt P08659). In words: qHTS assay to identify small molecule inhibitors of firefly luciferase (AID 1224835). Further: nearly all actives have a fitted effect of over 25% in size. Further: potency means the concentration at half of the fitted maximal effect. In short, it runs like this: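 Inhibition of purified Photinus luciferase is measured by luminescence. Substrate levels (D-luciferin, ATP) sit at their KM values. Each compound is tested in a concentration series.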

A short description of assay [3]: qHTS assay to identify small molecule agonists of the constitutive androstane receptor (CAR) signaling pathway - cell viability counter screen (AID 1224836). Further: nearly all actives have a fitted effect of over 45% in size. The method, boiled down:
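Fluorescence from CellTiter-Fluor indicates live cells after 23 h exposure. The human hepatoma line expresses hCAR and a CYP2B6-2.2kb reporter. Incubation medium contains 0.75 uM PK11195 (final).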

Assay [4] in a line: qHTS assay to identify small molecule antagonists of the constitutive androstane receptor (CAR) signaling pathway - cell viability counter screen (AID 1224837). Further: nearly all actives have a fitted effect of over 45% in size. In short, it runs like this:
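To flag cytotoxic false antagonists, HepG2 hCAR/CYP2B6-2.2kb cells were treated 23 hr with 15-concentration compound series and 50 nM CITCO at 37 C/5% CO2; CellTiter-Fluor fluorescence was the measured end point.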

Assay [5] addresses Nuclear receptor subfamily 1 group I member 3 (Homo sapiens) (UniProt Q14994). In words: qHTS assay to identify small molecule antagonists of the constitutive androstane receptor (CAR) signaling pathway (AID 1224838).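 Further: HepG2 cells stably expressing hCAR with CYP2B6 luciferase reporter stimulated by CITCO; nearly all actives have a fitted effect of over 40% in size.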 The method, boiled down:
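Human hepatoma HepG2 cells expressing hCAR and a CYP2B6 promoter (2.2 kb) luciferase construct; compound titration (15 points) with 50 nM CITCO final, 24 h at 37 C/5% CO2; luminescence via ONE-Glo after 30 min at room temperature.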

Assay [6] has the same target. In words: qHTS assay to identify small molecule agonists of the constitutive androstane receptor (CAR) signaling pathway (AID 1224839). Further: nearly all actives have a fitted effect of over 15% in size. Further: potency means the concentration at half of the fitted maximal effect.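 On activation: HepG2 cells stably carrying human CAR and a CYP2B6 luciferase reporter.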 In short, it runs like this: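 Stable hCAR/CYP2B6-2.2kb HepG2 line in DMEM with 10% FBS; compounds (15 concentrations) and 0.75 uM PK11195 final, 24 h at 37 C/5% CO2, then ONE-Glo luminescence after 30 min.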
Assay [7] is described as follows: qHTS assay to identify small molecule antagonists of the estrogen related receptor signaling pathway with the pleiotropic PPARgamma coactivator (PGC) from Tox21 10K library - cell viability counter screen (AID 1224840; active means well fitted cell-killing curve with a large enough effect in the repeat runs, not every such curve was filed as active; further: nearly all actives have a fitted effect of over 40% in size). The method, boiled down: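 Seeded PGC/ERR cells (2,000/well, 6 h, 37 C/5% CO2) get compound by pin tool; 17.5 h incubation at 37 C; CellTiter-Fluor added, 30 min, fluorescence measured.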

Assay [8] is described as follows: qHTS assay to identify small molecule antagonists of the estrogen related receptor signaling pathway with the pleiotropic PPARgamma coactivator (PGC) from Tox21 10K library (AID 1224841; call rule not given here; further: actives are mostly falling curves and most rising ones were filed inactive; nearly all actives have a fitted effect of over 50% in size). The method, boiled down: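 Test chemicals dissolved in DMSO were applied to pre-incubated (6 h) PGC/ERR cells at 2,000 cells/well for an 18 h, 37 C treatment; reporter luminescence was then read using One-Glo.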

Assay [9] can be described thus: qHTS assay to identify small molecule agonists of the estrogen related receptor signaling pathway with the pleiotropic PPARgamma coactivator (PGC) from Tox21 10K library (AID 1224842). Further: nearly all actives have a fitted effect of over 15% in size. The method, boiled down: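 Luminescence from One-Glo (30 min, room temperature) measured after PGC/ERR cells had 18 h at 37 C with pinned compound (23 nL in DMSO). Cells had been seeded at 2,000 per well and pre-incubated 6 h.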

A short description of assay [10]: qHTS assay to identify small molecule agonists of the hypoxia (HIF-1) signaling pathway - cell viability counter screen (AID 1224844; calls by dose curve; further: nearly all actives have a fitted effect of over 50% in size). The method, boiled down:
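HRE-bla ME-180; 0.5% dFBS; cpd 17 h, 37C, 5% CO2; CellTiter-Glo lum., 30 min RT, post-FRET read, same wells.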

The nature of assay [11]: qHTS assay to identify small molecule agonists of H2AX (AID 1224845; active means well fitted activation curve with a large enough effect in the signal ratio in the repeat runs, not every such curve was filed as active; the % refers to the signal ratio). In short, it runs like this:
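Phospho-H2AX Ser139 measured by HTRF (ex 320 nm; em 665 and 620 nm) after 24 hr antibody incubation. Compounds, 15 concentrations, 0.76% DMSO, were applied to CHO-K1 cells for 3hr at 37C before lysis.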

Assay [12] in a line: qHTS assay to identify small molecule agonists of the hypoxia (HIF-1) signaling pathway (AID 1224846; active means well fitted activation curve with a large enough effect in the signal ratio in the repeat runs, not every such curve was filed as active; the % refers to the signal ratio). The method, boiled down:
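Reporter induction in HRE-bla ME-180 cells is taken as agonism: cells sit 5 hrs after plating, receive compounds or DMSO only, incubate 17 hrs at 37C under 5% CO2, and are loaded with CCF4-AM for beta-lactamase FRET measurement.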

The nature of assay [13]: qHTS assay to identify small molecule agonists of H2AX - cell viability counter screen (AID 1224847; calls by dose curve; further: nearly all actives have a fitted effect of over 30% in size; further: potency means the concentration at half of the fitted maximal effect). The method, boiled down:
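Viability of CHO-K1 (wild type) cells after 3 hr compound exposure was measured by CellTiter-Glo luminescence.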

Assay [14] can be described thus: qHTS assay to identify small molecule antagonists of the estrogen related receptor (ERR) signaling pathway from Tox21 library (AID 1224848). Further: nearly all actives have a fitted effect of over 50% in size. Further: potency means the concentration at half of the fitted maximal effect. The method, boiled down:
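Luciferase luminescence (ONE-Glo, 30 min room temperature) was the read-out. Cells of the NTP-supplied ERR line, 2,000 per well, were given 6 h at 37 C before compound addition in DMSO and 18 h exposure at 37 C.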

The nature of assay [15]: qHTS assay to identify small molecule agonists of the estrogen related receptor (ERR) signaling pathway from Tox21 library (AID 1224849; calls by dose curve; further: nearly all actives have a fitted effect of over 15% in size). The following applies: ERR reporter cell line, ONE-Glo luciferase, 18 h. In short, it runs like this: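 Tox21 compounds tested for ERR agonism in an NTP reporter cell line: 18 h treatment at 37 C, then ONE-Glo luminescence.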
The nature of assay [16]: qHTS RealTime-Glo MT Cell Viability Assay in HepG2 cells - 24 hour (AID 1224867). Further: nearly all actives have a fitted effect of over 50% in size. The method, boiled down:
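Tox21 10K library screened in qHTS format on HepG2 cells carrying RealTime-Glo reagents. Compounds were added after a 5 h preincubation, and the luminescent signal from continuous culture was measured repeatedly during 40 h treatment.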

Assay [17] can be described thus: qHTS RealTime-Glo MT Cell Viability Assay in HEK293 cells - 32 hour (AID 1224868). The method, boiled down: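 Luminescence generated by NanoLuc from substrate produced by living HEK293 cells served as the viability signal. Each value reflects the reading at its stated time point during continuous 40 h compound exposure at 37 C.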
Assay [18] is described as follows: A CellTox Green Cytotoxicity Assay to monitor cytotoxicity in HEK293 cells - 0 hour (AID 1224869). Further: nearly all actives have a fitted effect of over 50% in size. In short, it runs like this: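 Tox21 screen in HEK293: membrane-impermeant cyanine dye fluoresces on binding dead-cell DNA; compound pinned 5 h post-seeding, plates held at 37 C, signal read repeatedly through 40 h.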
Assay [19] has as its target Thyrotropin receptor (Homo sapiens) (UniProt P16473). In words: qHTS assay to identify small molecule agonists of the thyroid stimulating hormone receptor (TSHR) signaling pathway (AID 1224843; calls by dose curve; further: nearly all actives have a fitted effect of over 45% in size). In short, it runs like this: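 Agonist activity read as cAMP rise via d2/cryptate HTRF competition, 1 h room-temperature detection, in HEK293 cells expressing TSHR. Fifteen-point titrations, each run in triplicate, with a 30 min room-temperature incubation beforehand.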

A short description of assay [20]: qHTS assay to identify small molecule agonists of the estrogen related receptor signaling pathway with the pleiotropic PPARgamma coactivator (PGC) (AID 1224823). In short, it runs like this: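 Compounds dissolved in DMSO are added by pin tool to PGC/ERR cells that have settled for 6 h, and incubation continues 18 h at 37 C. Reporter output is measured as One-Glo luminescence.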
On the % scale 0 is the no-effect control and ±100 the full control effect.

Sequence of Luciferin 4-monooxygenase (Photinus pyralis) (P08659 whole entry, looked up): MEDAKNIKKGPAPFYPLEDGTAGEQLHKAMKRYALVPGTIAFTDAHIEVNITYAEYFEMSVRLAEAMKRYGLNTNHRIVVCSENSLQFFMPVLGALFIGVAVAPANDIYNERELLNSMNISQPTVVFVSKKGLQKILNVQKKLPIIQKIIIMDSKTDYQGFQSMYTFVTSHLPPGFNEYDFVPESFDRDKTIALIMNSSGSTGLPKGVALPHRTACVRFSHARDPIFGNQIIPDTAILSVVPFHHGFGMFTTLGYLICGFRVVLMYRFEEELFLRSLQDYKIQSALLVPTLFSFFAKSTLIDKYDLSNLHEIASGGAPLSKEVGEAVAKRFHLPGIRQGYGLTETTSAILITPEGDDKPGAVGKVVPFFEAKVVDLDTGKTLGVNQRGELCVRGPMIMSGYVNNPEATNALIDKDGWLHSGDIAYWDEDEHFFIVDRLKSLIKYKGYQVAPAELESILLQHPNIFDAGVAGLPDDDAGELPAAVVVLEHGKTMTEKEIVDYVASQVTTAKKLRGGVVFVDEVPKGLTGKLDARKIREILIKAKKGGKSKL
Sequence of Nuclear receptor subfamily 1 group I member 3 (Homo sapiens) (Q14994 whole entry, looked up): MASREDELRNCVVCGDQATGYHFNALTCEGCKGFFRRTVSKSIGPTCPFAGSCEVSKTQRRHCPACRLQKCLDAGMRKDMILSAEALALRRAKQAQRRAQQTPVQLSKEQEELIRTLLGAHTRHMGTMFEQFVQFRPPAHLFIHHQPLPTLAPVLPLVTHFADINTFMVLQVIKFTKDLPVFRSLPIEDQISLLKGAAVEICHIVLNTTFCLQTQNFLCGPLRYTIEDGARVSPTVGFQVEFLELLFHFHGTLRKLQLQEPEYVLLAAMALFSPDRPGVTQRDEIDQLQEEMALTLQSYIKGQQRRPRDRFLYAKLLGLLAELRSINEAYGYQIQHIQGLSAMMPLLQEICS
Sequence of Thyrotropin receptor (Homo sapiens) (P16473 whole entry, looked up): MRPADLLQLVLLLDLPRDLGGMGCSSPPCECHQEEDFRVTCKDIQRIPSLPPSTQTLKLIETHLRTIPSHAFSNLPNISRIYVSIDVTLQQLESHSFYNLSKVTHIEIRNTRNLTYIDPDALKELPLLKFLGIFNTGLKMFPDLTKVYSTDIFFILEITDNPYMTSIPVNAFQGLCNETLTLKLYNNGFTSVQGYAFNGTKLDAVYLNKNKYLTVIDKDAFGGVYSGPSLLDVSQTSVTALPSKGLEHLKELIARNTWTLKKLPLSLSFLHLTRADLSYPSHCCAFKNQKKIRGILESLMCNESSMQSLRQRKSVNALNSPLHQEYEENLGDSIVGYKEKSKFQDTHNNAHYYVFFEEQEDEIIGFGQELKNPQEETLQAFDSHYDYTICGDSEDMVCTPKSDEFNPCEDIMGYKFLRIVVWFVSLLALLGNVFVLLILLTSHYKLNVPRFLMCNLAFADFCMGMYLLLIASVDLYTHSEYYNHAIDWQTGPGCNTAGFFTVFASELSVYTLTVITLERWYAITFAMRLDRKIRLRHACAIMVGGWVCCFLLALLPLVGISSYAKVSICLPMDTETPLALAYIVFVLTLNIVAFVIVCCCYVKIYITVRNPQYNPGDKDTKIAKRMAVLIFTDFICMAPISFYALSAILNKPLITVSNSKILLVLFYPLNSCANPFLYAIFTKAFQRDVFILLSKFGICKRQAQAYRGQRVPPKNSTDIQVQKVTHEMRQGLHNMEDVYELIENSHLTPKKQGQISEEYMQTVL

For the compound `CCCCNC(N)=O`, the Potency result in assay [1], in [2], in assay [3], in assay [4], in assay [5] and in assay [6] was “inactive” in each case. In addition, the Potency result in assay [7], in [8], in assay [9], in [10], in [11] and in assay [13] was “inactive” throughout. Moreover, the Potency result in assay [14], in assay [16], in assay [17] and in assay [18] was “inactive” each time. The call in assay [12] was inactive. Further, in [15] (at 92.4 µM (top of the series)), the activity change, positive = activation was 7.41% (inactive) and 4.54% (inactive).

Consider `CN(CCOc1ccc(CC2SC(=O)NC2=O)cc1)c1ccccn1` (stereo not given), for which the Potency result in [1], in assay [3], in assay [4], in assay [6], in assay [7] and in [19] was “inactive” in each case. The Potency result in assay [10], in assay [11], in assay [13], in assay [16] and in assay [17] was “inactive” throughout. The Potency in assay [2] was 70.6 µM (active) and inactive. In assay [12], the result was inactive.

Take `NCc1cccc(CN)c1`: the Potency result in [1], in assay [2], in assay [3], in [4], in [6] and in assay [7] was “inactive” in each case. Further, the Potency entry in [19], in assay [10], in assay [11], in assay [13], in assay [16] and in assay [17] was “inactive” in each case.

Take `CCCCCCCCCCC=CC1CC(=O)OC1=O` (stereo not given): the Potency entry in assay [1], in [3], in [4], in [5], in [6] and in [7] was “inactive” each time. Also, the Potency entry in assay [19], in assay [10], in [11], in assay [13], in assay [16] and in assay [17] was “inactive” throughout. The Potency in assay [2] is 63.6 µM (active) and 71 µM (active).

Turning to `Cc1cc(O)c2c(c1)C(=O)c1cc(O)cc(O)c1C2=O`, the Potency result in [20], in assay [4], in assay [5], in [7], in assay [8] and in [9] was “inactive” each time. The Potency result in [19], in [10], in [16] and in [18] was “inactive” each time. The Potency in [1] is 27.3 µM (active); in assay [2], 34.8 µM (active) and 31.7 µM (active); in assay [6] it was 48.6 µM (active); in [13], 55.4 µM (active) and 80 µM (active); in [14], “inactive and 54.5 µM (active)”. The result in assay [12] was inactive. For the same compound, the activity change, positive = activation was -4% (inactive) in assay [15] (at 42.5 µM (top of the series)) and -40.4% (inactive) in [15] (at 92.4 µM (top of the series)).

With `NC(=O)/N=N/C(N)=O`, the Potency result in assay [1], in assay [3], in [4], in assay [6], in [7] and in assay [8] was “inactive” throughout. Also, the Potency entry in assay [9], in [10], in [11], in assay [13], in assay [14] and in [16] was “inactive” each time. The Potency entry in assay [17] and in assay [18] was “inactive” throughout. In assay [2], the Potency was 31.8 µM (active) and 25.2 µM (active). Also, in assay [12], the outcome was inactive. The activity change, positive = activation in assay [15] (at 92.4 µM (top of the series)) is 0.308% (inactive) and 1.1% (inactive).

With `CC1=C(CC(=O)O)c2cc(F)ccc2/C1=C\c1ccc(S(C)=O)cc1` (stereo not given), the Potency entry in assay [1], in assay [2], in [3], in [4], in assay [5] and in [7] was “inactive” in each case. For the same compound, the Potency result in assay [19], in assay [10], in assay [11], in assay [13], in [16] and in [17] was “inactive” each time. For the same compound, the Potency result in [18] is “inactive”. Also, in assay [6], the Potency was 61.1 µM (active) and inactive.

For `Cn1c([N+](=O)[O-])cnc1COC(N)=O`, the Potency entry in assay [1], in assay [2], in assay [3], in [4], in [6] and in [7] was “inactive” throughout. The Potency entry in assay [8], in assay [9], in assay [10], in assay [11], in assay [14] and in [16] was “inactive” throughout. Also, the Potency result in assay [17] was “inactive”. Besides, the activity change, positive = activation was 3.23% (inactive) in [15] (at 42.5 µM (top of the series)) and 6.73% (inactive) in [15] (at 92.4 µM (top of the series)).
